Bioassay records as filed in PubChem BioAssay.
A1 inh – inducers of caspase activity in MEF A1-2A-BIM cells, primary screen, A1 inhibitor project, cell-based, CaspaseGlo luminescence; caspase-Glo luminescence, 3 h; percent of clofoctol signal, DMSO as zero; hit rate 0.51% among 21,000; caspase activation, % (no concentration beside the values);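 active = most replicate scores above 10, or exactly half above 10 with mean activity above 10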;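 note: effector caspase 3 and 7 activity cleaving a DEVD luciferin substrate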
BJeLR viab HTS – BJeLR cell viability loss, primary screen, luminescence, CellTiterGlo ATP | viability loss activity score, % (test concentration not listed) | hit rate 0.64% among 30,000 | BJeLR fibroblasts viability, 48 h; HRASV12, hTERT and SV40 LT/ST transformed | AID 2275, 2010; in the data active = viability loss activity score above about 50%;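 note: higher score means fewer live cells and less ATP luminescence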
* = called active by the depositor; / = no result given. In the library only some 0.89% were active in any assay of this set; here they are far more common.

SMILES	A1 inh	BJeLR viab HTS
COc1cc(NC(=O)COc2cc(C)c(Cl)c(C)c2)ccc1NC(=O)c1cc2ccccc2o1	17*	7
Cc1nc(SCC(C)C)c(C#N)c(C)c1C	2	-4
COc1ccc2cc3cc(C(=O)NCC4CCN(Cc5cccc(C)c5)CC4)sc3nc2c1	/	-1
CC(C)N1CN=C(Nc2nc3ccccc3o2)NC1	-1	0
CN(Cc1ccccc1)C(=O)C1CCCN(Cc2ccc(Cl)cc2)C1 (stereo not drawn)	/	0
CC1(C)CC[C@]2(C(=O)O[C@@H]3O[C@H](CO)[C@@H](O)[C@H](O)[C@H]3O)CC[C@]3(C)C(=CCC4[C@@]5(C)CC[C@H](O[C@@H]6O[C@H](C(=O)O)[C@@H](O[C@@H]7O[C@H](CO)[C@@H](O)[C@H](O)[C@H]7O)[C@H](O)[C@H]6O)C(C)(C)C5CC[C@]43C)C2C1 (stereo partly drawn)	0	2
C[C@H]1CN([C@@H](C)CO)C(=O)c2cccc(NC(=O)Nc3cccc4ccccc34)c2O[C@H]1CN(C)C(=O)Nc1ccc(F)cc1	/	-8
C=CCc1ccc(O[C@@H]2O[C@H](CO)[C@@H](O)[C@H](O)[C@H]2O)c(O[C@@H]2O[C@H](CO)[C@@H](O)[C@H](O)[C@H]2O)c1	0	70*
C[C@@H]1CN([C@H](C)CO)C(=O)c2cccc(NS(=O)(=O)c3ccc(Cl)cc3)c2O[C@H]1CN(C)S(=O)(=O)c1ccc(Cl)cc1	/	3
C[C@H](CO)N1C[C@H](C)[C@@H](CN(C)CC2CCCCC2)Oc2ccc(NS(=O)(=O)c3ccc(F)cc3)cc2C1=O	0	5
CC1OC(O[C@H]2CC[C@@]3(C)C(CC[C@]4(C)C3CC=C3C5CC(C)(C)CC[C@]5(C(=O)OC5OC(CO)C(OC6OC(CO)C(O)C(O)C6O)C(O)C5O)CC[C@]34C)C2(C)C)C(O)C(O)C1OC1OCC(O)(COC2OCC(O)C(OC3OCC(OC4OCC(O)(CO)C4O)C(O)C3O)C2O)C1O (stereo partly drawn)	0	-5
COc1ccc(NC(=O)N(C)C[C@H]2Oc3ccc(NS(=O)(=O)c4c(C)noc4C)cc3C(=O)N([C@@H](C)CO)C[C@H]2C)cc1	0	4
CSc1ccccc1NC(=O)CSc1nc2ccc(C)cc2[nH]1	1	-2
COc1cc(OC)cc(-c2nc(N)c3c(C)c(-c4ccc(OC)c(OC)c4)sc3n2)c1	10*	1
CC1(C)CC[C@]2(C(=O)OC3OC(CO)C(O)C(O)C3O)CC[C@]3(C)C(=CCC4[C@@]5(C)CC[C@H](OC6OC(C(=O)O)C(O)C(O)C6O)C(CO)(CO)C5CC[C@]43C)[C@@H]2C1 (stereo partly drawn)	2	133*
Nc1cc(C(F)(F)F)ccc1Oc1ccc(C2CCCCC2)cc1	11*	5
C[C@@H]1CN([C@H](C)CO)C(=O)c2cc(NC(=O)CCCCCC(=O)Nc3ccccc3N)ccc2O[C@@H]1CN(C)S(=O)(=O)c1cn(C)cn1	/	-4
Cc1[nH]c2ccccc2c1C(c1ccccc1)N1CCN(C)CC1 (stereo not drawn)	66*	40
COc1cc(CC(C)C(C)Cc2ccc(O)c(OC)c2)ccc1O (stereo not drawn)	8	118*
COc1ccc(-c2nc3ccccc3s2)cc1	-7	60*
C[C@H](CO)N1C[C@H](C)[C@H](CN(C)Cc2ccc(-c3ccccc3)cc2)Oc2ccc(NS(=O)(=O)c3ccc(Cl)cc3)cc2C1=O	-1	0
O=C(CSc1nc2ccccc2c(=O)n1CCc1ccccc1)NCCc1ccccc1	-1	1
Cc1ccc(S(=O)(=O)Nc2cccc3c2O[C@@H](CN(C)C(=O)Nc2cccc4ccccc24)[C@@H](C)CN([C@H](C)CO)C3=O)cc1	/	1
C=C1C(=O)O[C@H]2[C@H]1[C@H](O)CC(=C)[C@@H]1CC(=O)C(C)[C@H]21 (stereo partly drawn)	0	-4
O=C1NC2(CCN(C(=O)c3ncoc3-c3ccccc3)CC2)Oc2ccccc21	0	-1
SMILES	A1 inh	BJeLR viab HTS
CC(=O)OC[C@]12[C@@H](OC(C)=O)C[C@@H]3[C@@H](OC(=O)c4ccccc4)[C@]1(OC3(C)C)[C@H](C)C[C@H](OC(=O)c1ccccc1)[C@@H]2OC(C)=O	-1	-2
CCOc1ccc(C(=O)Nc2cc(C)ccn2)cc1	-7	90*
C=CCOc1ccccc1OCC(O)CNC(C)C (stereo not drawn)	-1	56*
Cc1noc(C)c1S(=O)(=O)Nc1cccc2c1O[C@H](CN(C)Cc1ccc(Cl)c(Cl)c1)[C@H](C)CN([C@@H](C)CO)C2=O	/	-3
COc1cccc(-c2c(C(N)=O)nnc3cc(-c4ccccc4)nn23)c1	0	2
CCOc1ccc(C(=O)NCC(=O)n2nc(C)cc2C)cc1	-4	1
Cc1cc(OC(C)C(=O)Nc2sc3c(c2C(N)=O)CCCCCC3)ccc1Cl (stereo not drawn)	-6	35
C=CCNC1=C2C[C@@H](C)C[C@H](OC)[C@H](O)[C@@H](C)/C=C(\C)[C@H](OC(N)=O)[C@@H](OC)C=C/C=C(/C)C(=O)NC(=CC1=O)C2=O	0	69*
CN(C)C(=O)c1cc(Cl)ccc1Cl	0	-1
O[C@@H]1[C@@H](O)C=C2CCN3Cc4cc5c(cc4[C@H]1C23)OCO5 (stereo partly drawn)	-1	24
COC(=O)COc1cccc2c1ccc1c3c(c(=O)oc12)CCCC3	-2	-8
C[C@@H]1O[C@@H](O[C@H]2[C@H](O)[C@@H](O)[C@H](OC[C@H]3O[C@@H](OC(=O)[C@]45CCC(C)(C)CC4C4=CCC6[C@@]7(C)CC[C@H](O)C(C)(C)C7CC[C@@]6(C)[C@]4(C)CC5)[C@H](O)[C@@H](O)[C@@H]3O)O[C@@H]2CO)[C@H](O)[C@H](O)[C@H]1O (stereo partly drawn)	1	125*
COc1ccc(NC(=O)N(C)C[C@@H]2Oc3ccc(NS(C)(=O)=O)cc3C(=O)N([C@H](C)CO)C[C@H]2C)cc1	0	1
C=C(C)C(=O)O[C@H]1[C@H]2C(=C)C(=O)O[C@@H]2C[C@@H](C)[C@@H]2O[C@@H]2C(=O)[C@](C)(O)[C@@H]1OC(=O)C(=C)C	0	80*
